CSC inhib = cancer stem cell viability inhibitors, primary screen, luminescence | cancer stem cell-like cells viability | inhibition, % at 7.5 µM | 300,000 tested, 1.1% active | AID 2717, 2010; in the data active = inhibition above about 75%; inconclusive = no clear call, values can overlap the other calls; tested in HMLE shEcad cells
Beta apoptosis = inhibitors of cytokine-induced beta cell apoptosis, primary screen, luminescence; INS-1E cytokine-induced death, ATP luminescence, 48 h; percent of positive-control rescue, neutral wells zero; protection from apoptosis, % (concentration not given with the values); 300,000 tested, 0.8% active; AID 435005, 2010;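 active = Every replicate reaches about 75%, or at least half do and their mean reaches it too, limit read from the data; inconclusive = At least half of replicates reach the limit but their mean does not; inactive = Under half of replicates reach the limit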;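 note: 0% = cytokine-treated negative control wells and 100% = positive control rescue; higher means more ATP so stronger rescue from cytokine killing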
MPTP inh = mitochondrial permeability transition pore inhibitors, primary screen, biochemical, isolated mouse mitochondria, absorbance. 360,000 tested, 1.4% active. inhibition, % at 10 µM. Ca2+ swelling absorbance, 30 min. AID 602449, 2012;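 active = inhibition of 50% or more, scaled per plate between neutral and stimulator controls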;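 note: 0% = DMSO wells given calcium and 100% = 1 mM EGTA wells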
NR3A LBD binder = binders of NR3A ligand-binding domain, primary screen, biophysical, differential scanning fluorimetry, uHTS; 340,000 tested, 2.5% active; NR3A LBD differential scanning fluorimetry, Tm shift; 0% = protein alone, 100% = glycine-bound protein; Tm shift relative to glycine control, % at 25 µM;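 active = melting temperature shift of at least 10% of the positive control shift, at one fixed dose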
Gli-Sufu antag = Gli-Sufu pathway antagonists, primary screen, luciferase luminescence, Sufu-KO-LIGHT cells, uHTS; inhibition, % at 5 µM; Sufu-KO-LIGHT fibroblasts, Gli luciferase reporter luminescence; 340,000 tested, 0.74% active;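 active = inhibition above about 55%, limit read from the data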;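 note: 0% = DMSO-treated cells and 100% = wells with medium but no cells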
Mdm2 MdmX PPI = inhibitors of human Mdm2-MdmX association, primary screen, cell-based, luminescence, split luciferase, SaOS-2, uHTS; Protein Mdm4 (Homo sapiens) + E3 ubiquitin-protein ligase Mdm2 (Homo sapiens), …; SaOS-2 split-luciferase Mdm2/MdmX complementation; inhibition, % at 8 µM; 330,000 tested, 3% active;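 active = inhibition of at least 50% at 8 µM in the primary screen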
Target sequence (O15151 whole entry, looked up): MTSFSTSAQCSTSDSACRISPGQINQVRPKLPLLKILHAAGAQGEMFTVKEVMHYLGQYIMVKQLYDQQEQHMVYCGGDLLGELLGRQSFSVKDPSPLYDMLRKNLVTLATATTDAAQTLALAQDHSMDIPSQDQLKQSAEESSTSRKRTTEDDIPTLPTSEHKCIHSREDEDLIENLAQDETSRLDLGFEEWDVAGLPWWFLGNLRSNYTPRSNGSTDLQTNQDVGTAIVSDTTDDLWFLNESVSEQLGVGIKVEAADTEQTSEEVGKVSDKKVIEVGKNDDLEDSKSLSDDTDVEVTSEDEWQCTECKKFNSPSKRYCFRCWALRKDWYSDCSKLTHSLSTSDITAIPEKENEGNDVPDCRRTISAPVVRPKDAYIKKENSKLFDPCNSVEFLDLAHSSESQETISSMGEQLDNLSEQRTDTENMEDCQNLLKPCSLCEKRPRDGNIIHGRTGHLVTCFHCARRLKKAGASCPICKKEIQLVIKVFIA
Target sequence (Q00987 whole entry, looked up): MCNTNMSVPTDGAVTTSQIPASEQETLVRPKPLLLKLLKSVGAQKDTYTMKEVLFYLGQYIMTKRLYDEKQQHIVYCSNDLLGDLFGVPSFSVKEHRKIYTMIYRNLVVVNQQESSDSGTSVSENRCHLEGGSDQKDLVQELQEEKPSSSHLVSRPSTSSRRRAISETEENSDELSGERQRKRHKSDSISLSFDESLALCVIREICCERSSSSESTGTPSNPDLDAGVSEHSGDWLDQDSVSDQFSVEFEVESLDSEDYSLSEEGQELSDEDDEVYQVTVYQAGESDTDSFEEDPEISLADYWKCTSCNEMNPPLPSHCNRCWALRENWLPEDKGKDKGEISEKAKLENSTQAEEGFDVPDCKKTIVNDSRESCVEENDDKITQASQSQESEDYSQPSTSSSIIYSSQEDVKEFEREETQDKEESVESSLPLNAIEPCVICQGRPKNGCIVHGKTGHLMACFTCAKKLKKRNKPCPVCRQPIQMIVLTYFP
Gli-Sufu confirm = Gli-SUFU pathway antagonists, confirmation, single concentration, luciferase luminescence, Sufu-KO-LIGHT cells; Gli luciferase reporter; inhibition, % at 5 µM; shares compounds with Gli-Sufu antag; 2,500 tested, 40% active;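 active = mean inhibition at 5 µM reaching about 45%, limit read from the data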;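 note: plate controls were DMSO-treated cells for no effect and wells lacking cells for full effect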
Gli cytotox = cytotoxicity in Sufu-KO-LIGHT cells, confirmation, cytotoxicity control for Gli-SUFU antagonist project, cell-based, ATP luminescence, single concentration; 2,500 tested, 32% active; cytotoxicity, % at 5 µM; AID 651994, 2013; shares compounds with Gli-Sufu antag;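 active = mean cytotoxicity at 5 µM above about 25%, limit read from the data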;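 note: cells exposed to compound overnight for roughly 16 to 18 hours; plate controls were DMSO wells with cells for no effect and medium without cells for full effect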
Wnt3a counter = Wnt3a reporter signal inhibition, confirmation, counter-screen for Gli-SUFU antagonist project, Wnt-LIGHT cells, luminescence, single concentration; inhibition, % at 6.25 µM; shares compounds with Gli-Sufu antag; Wnt3a-driven luciferase reporter; 2,500 tested, 20% active;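 active = mean inhibition above about 25%, limit read from the data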
MPTP counter = fluorescence retest of MPTP screen hits in isolated mitochondria, single concentration; membrane potential, Rhodamine 123 fluorescence; 5,000 tested, 78% active; shares compounds with MPTP inh; AID 624504, 2012; inhibition, % at 10 µM; in the data active = inhibition above about 22%;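 note: 0% = DMSO vehicle and 100% = positive control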
The depositor's hits bear a star. Hits are enriched below; roughly 6.6% of the tested compounds scored in any of these assays.

What do the screens show for `O=C(N/N=C/c1ccco1)c1cc(-c2ccc3ccccc3c2)n[nH]1`?
CSC inhib: 38; Beta apoptosis: 64; MPTP inh: 2; NR3A LBD binder: -9; Gli-Sufu antag: 4; Mdm2 MdmX PPI: 9

What do the screens show for `O=C(C1CCCCC1)N1CCN(c2ccnc3cc(Cl)ccc23)CC1`?
CSC inhib: -4; Beta apoptosis: 42; MPTP inh: 83*; NR3A LBD binder: 0; Gli-Sufu antag: 53; Mdm2 MdmX PPI: -18; Gli-Sufu confirm: 57*; Gli cytotox: 14; Wnt3a counter: -17; MPTP counter: 43*

What do the screens show for `COc1ccc(CNCCNC(=O)c2nonc2N)cc1OC`?
CSC inhib: -14; Beta apoptosis: 1; MPTP inh: 0; NR3A LBD binder: -3; Gli-Sufu antag: -6; Mdm2 MdmX PPI: -21

What do the screens show for `Cc1nn(Cc2noc(C(=O)NC3CCC(C)CC3)n2)c(C)c1Br` (stereo not drawn)?
CSC inhib: 15; Beta apoptosis: 20; MPTP inh: 59*; NR3A LBD binder: 1; Gli-Sufu antag: 51; Mdm2 MdmX PPI: 13; Gli-Sufu confirm: 80*; Gli cytotox: 29*; Wnt3a counter: 1; MPTP counter: 58*

What do the screens show for `Cc1onc(-c2ccccc2Cl)c1C(=O)NCc1ccc(F)cc1`?
CSC inhib: 6; MPTP inh: 0; NR3A LBD binder: 0; Gli-Sufu antag: 9; Mdm2 MdmX PPI: -13

Results for CCCCNS(=O)(=O)c1ccc(S(=O)(=O)NCc2ccncc2)cc1 ?
CSC inhib: 9; MPTP inh: 80*; NR3A LBD binder: 2; Gli-Sufu antag: 57*; Mdm2 MdmX PPI: 22; Gli-Sufu confirm: 59*; Gli cytotox: 37*; Wnt3a counter: 23; MPTP counter: 70*

How did CC12CCC(=O)C=C1CCC1C2CCC2(C)C(c3csc(N)n3)CCC12 (stereo not drawn) do in these assays?
MPTP inh: 87*; NR3A LBD binder: -6; Gli-Sufu antag: 58*; Gli-Sufu confirm: 62*; Gli cytotox: 40*; Wnt3a counter: 46*; MPTP counter: 92*

Results for CC(=O)N1CCN(c2ccccc2NC(=O)c2cc3ccccc3o2)CC1 ?
CSC inhib: -12; Beta apoptosis: -4; MPTP inh: 0; NR3A LBD binder: -1; Gli-Sufu antag: 10; Mdm2 MdmX PPI: 6

How did CCc1c(C(=O)Nc2cc(C)cc(C)c2)[nH]c(C)c1C(C)=O do in these assays?
CSC inhib: 1; Beta apoptosis: 9; MPTP inh: 79*; NR3A LBD binder: -12; Gli-Sufu antag: 10; Mdm2 MdmX PPI: -17; MPTP counter: 84*

What do the screens show for `COc1ccc(NC(=O)C2Cc3c(-c4ccccc4)ccnc3O2)cc1OC` (stereo not drawn)?
MPTP inh: 59*; MPTP counter: 85*

What do the screens show for `Cc1ccc(S(=O)(=O)NCc2ccncc2)c(C)c1C`?
CSC inhib: -11; Beta apoptosis: 116*; MPTP inh: 95*; NR3A LBD binder: -1; Gli-Sufu antag: 76*; Mdm2 MdmX PPI: 11; Gli-Sufu confirm: 74*; Gli cytotox: 28*; Wnt3a counter: 37*; MPTP counter: 91*

How did COc1ccccc1N1CCN(C(=O)CCNS(=O)(=O)c2cc(Br)cnc2N)CC1 do in these assays?
CSC inhib: 3; Beta apoptosis: -6; MPTP inh: 0; NR3A LBD binder: 0; Gli-Sufu antag: -4; Mdm2 MdmX PPI: -9

Results for CC(C)(C)S(=O)(=O)c1cnc(N2CCCCC2)nc1N ?
CSC inhib: -6; Beta apoptosis: -3; MPTP inh: 3; NR3A LBD binder: 1; Gli-Sufu antag: -3; Mdm2 MdmX PPI: 10

What do the screens show for `CN(C)CCCn1c(SCC(=O)N2c3ccccc3Sc3ccccc32)nc2ccccc2c1=O`?
CSC inhib: 30; Beta apoptosis: -1; MPTP inh: -3; NR3A LBD binder: -4; Gli-Sufu antag: 18

Results for COc1cccc(CN(C)C(=O)c2cc(COc3ccc4ncccc4c3)on2)c1 ?
CSC inhib: 8; Beta apoptosis: 76*; MPTP inh: 97*; NR3A LBD binder: 1; Gli-Sufu antag: 57*; Mdm2 MdmX PPI: 7; Gli-Sufu confirm: 57*; Gli cytotox: 20; Wnt3a counter: 27*; MPTP counter: 97*

What do the screens show for `CCN(CC)S(=O)(=O)c1cccc(NC(=O)CNc2cccc(S(=O)(=O)N3CCCC3)c2)c1`?
CSC inhib: 13; Beta apoptosis: 112*; MPTP inh: 90*; NR3A LBD binder: -4; Gli-Sufu antag: 73*; Mdm2 MdmX PPI: 29; Gli-Sufu confirm: 75*; Gli cytotox: 38*; Wnt3a counter: 21; MPTP counter: 101*

How did Cc1nc(NCCc2ccc(S(N)(=O)=O)cc2)c2c3c(sc2n1)CCC3 do in these assays?
CSC inhib: -6; Beta apoptosis: 2; MPTP inh: 1; NR3A LBD binder: -1; Gli-Sufu antag: 9; Mdm2 MdmX PPI: 2

Results for C[C@H]1CN([C@@H](C)CO)C(=O)CCCn2cc(nn2)CO[C@@H]1CN(C)C(=O)CCC(F)(F)F ?
MPTP inh: 1

What do the screens show for `O=C(CSCc1ccc([N+](=O)[O-])cc1)Nc1ccccc1C(=O)O`?
CSC inhib: -7; Beta apoptosis: -4; MPTP inh: 0; NR3A LBD binder: -1; Gli-Sufu antag: -8; Mdm2 MdmX PPI: 3

Assay outcomes from PubChem.
